The record followed here is PubChem BioAssay.

A number with no mark means an inactive call. No rule for the calls is given here.

In this assay the target is Pantothenate synthetase (Mycobacterium tuberculosis (strain ATCC 25618 / H37Rv)) (UniProt P9WIL5). The experiment in a line: Coupled enzyme confirmation of inhibitors against recombinant Mtb PanC (AID 375).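 Also: 0% = full reaction with vehicle and 100% = no enzyme background.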 Conditions: coupled enzyme assay; at 10 µM, hits give high values.
Chain of Pantothenate synthetase (Mycobacterium tuberculosis (strain ATCC 25618 / H37Rv)) (P9WIL5 whole entry, looked up): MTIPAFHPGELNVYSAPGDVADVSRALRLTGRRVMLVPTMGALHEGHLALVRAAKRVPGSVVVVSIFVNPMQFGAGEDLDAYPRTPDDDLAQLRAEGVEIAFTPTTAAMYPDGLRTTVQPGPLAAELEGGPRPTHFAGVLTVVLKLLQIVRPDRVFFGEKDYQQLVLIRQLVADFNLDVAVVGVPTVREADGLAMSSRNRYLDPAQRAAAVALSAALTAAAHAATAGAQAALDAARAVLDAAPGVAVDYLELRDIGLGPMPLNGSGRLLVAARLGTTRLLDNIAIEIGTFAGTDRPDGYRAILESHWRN
Turning to `O=C(CSc1ncc(-c2ccc(F)cc2)[nH]1)N1CCCCC1`, the inhibition was 0%.
The value for `O=S(CC(O)COCc1ccc(Cl)cc1)c1ccccn1` (stereo not given) was 0%; that for `CCOC(=O)C1CCN(c2nc3ccccc3nc2C(C#N)C(=O)OC(C)C)CC1` (stereo not given) was 0%.
As for `CCOc1ccccc1CN1C(=O)c2ccccc2C1C(=O)NCC1CCCO1` (stereo not given), the figure is 11%; as for `Cc1ccc(NC(=O)c2cc(S(=O)(=O)N3CCC4(CC3)OCCO4)ccc2F)cc1`, 0%.
The value for `Brc1ccc(-c2cn3cccnc3n2)cc1` was 0%; that for `CN(Cc1ccccc1)S(=O)(=O)c1ccc(S(=O)(=O)N2CCN(CCC#N)CC2)cc1` was 0%.
With `CCOC(=O)C1=C(c2ccccc2)N2CCN=C2S1`, the inhibition was 3%.
As for `CCOc1ccc(-c2nnn(CC(=O)N3CCN(c4ccc(F)cc4)CC3)n2)cc1OCC`, the figure is 0%.
The value for `COC(=O)C1=C(C)NC(C)=C(C(=O)OC)C1C1CC=CCC1` (stereo not given) was 3%; that for `COc1ccc(CCNc2oc(COc3ccccc3Cl)nc2C#N)cc1OC` was 3%; that for `CCCS(=O)(=O)NCCc1cc2cc(C)c(C)cc2[nH]c1=O` was 0%.
As for `Cc1ccc(S(=O)(=O)N2CCN(C(=O)CN3CCOCC3)C2C(C)C)cc1` (stereo not given), the figure is 0%; as for `COC(=O)Cc1c(C)nc2nc(-c3ccco3)[nH]n2c1=O`, 2%; as for `CCCc1ccccc1OCCNC(C)=O`, 3%.
`CCCn1c2ccccc2c2nnc(SCC(=O)OCC)nc21`: the inhibition was 6%.
The value for `CCN1CCN(S(=O)(=O)c2ccc(S(=O)(=O)N(CC)Cc3ccccc3)cc2)CC1` was 7%.
As for `Cc1ccc(C)c(N2CCN(C(=O)CCCn3c(=S)[nH]c4cc5c(cc4c3=O)OCO5)CC2)c1`, the figure is 0%.
Turning to `CCN(CCNC(=O)C1CCN(S(=O)(=O)CC)CC1)c1ccccc1`, the inhibition is 2%.
As for `COC(=O)Cn1c(=O)c2c(nc3n2CC(C)CN3c2ccc(C)c(C)c2)n(C)c1=O` (stereo not given), the figure is 4%; as for `COc1ccc(N2CCN(C(=O)CSc3nnc4n3C(C)(C)Cc3ccccc3-4)CC2)cc1`, 0%.
In the case of `O=C1c2ccccc2-c2nc3ncnn3c(-c3ccccc3)c21`, the inhibition is 0%.
As for `Cc1oc(-c2ccccc2F)nc1CS(=O)(=O)CC(=O)N1CCN(Cc2ccccc2)CC1`, the figure is 0%; as for `COCCNC(=O)c1ccc(Cl)c(Cl)c1`, 0%; as for `Cc1ccc(S(=O)(=O)NCCNC(=O)c2ccccc2)cc1`, 4%.
As for `O=C(CSc1nnc2ccccn12)c1ccccc1`, the figure is 0%; as for `CCOC(=O)N1CCC(N2C(=O)c3ccc(C(=O)NCc4ccco4)cc3C2=O)CC1`, 2%; as for `Cc1cc(=O)oc2cc(OCC(=O)OCc3nnc(-c4ccccc4)o3)ccc12`, 1%.
For `C[C@]12CC[C@@H]3c4ccc(O)cc4CC[C@H]3[C@@H]1CCC2=O`, the inhibition was 6%.
As for `CCOC(=O)C1CSc2[nH]c(=O)sc2C1c1ccccc1` (stereo not given), the figure is 0%; as for `CCc1ccccc1N1CC23C=CC(O2)C(C(=O)O)C3C1=O` (stereo not given), 0%.
The value for `CC(C)=CCCC(C)N(C=O)C(C)CCC=C(C)C` (stereo not given) was 3%.
The value for `CCC(=O)c1ccc(OC(=O)c2ccc(Br)o2)cc1` was 7%; that for `COc1ccc(-n2ncc3c(NCc4ccccn4)ncnc32)cc1` was 11%; that for `CN(C)c1ccc(C(=O)Nc2nnc(-c3ccc(Cl)cc3)o2)cc1` was 0%.
With `FC(F)Oc1cccc2cccnc12`, the inhibition was 6%.
`Cc1cc(-c2ccccc2)c2nncn2n1`: the inhibition is 3%.
The value for `CCN(CC)S(=O)(=O)c1ccc2c(c1)c(=O)c(C(=O)NCCOC)cn2C` was 1%; that for `CCn1c(C(=O)N2CCCC(C(=O)NCCCc3ccccc3)C2)cc2sccc21` (stereo not given) was 0%; that for `C#CC(CO)N(CCN(Cc1ccccc1)C(C#C)CO)Cc1ccccc1` (stereo not given) was 9%.

Broadly, the inhibition is the relative decrease from the control value, in per cent.
